# Laboratory results published in ChEMBL document CHEMBL3988442, “University of Dundee, Small-Polar-MMV Screening Library” (2021).
# “And” between values parts separate entries of the source, which are not always exact repeats. Equal entries are not always repeated. The campaign covered roughly 38,000 compounds. About 1,200 (3.2%) showed an effect of 50% or more. The median lay at about -58%. This excerpt belongs to a sample that is enriched for strong results.
# Tested on: Plasmodium falciparum
# Assay: Calibr Malaria Delayed Death Assay SOP
# Type: functional, organism-based
# Design: scale not given: in the data most compounds retested in dose-response had high values
# Details: concentration 4.99e-06 (unit not given; other assays of the set use mol/L)
Structure (SMILES),Percent Effect,Percent Effect (4.99 µM)
CN(Cc1ccco1)C[C@H]1OC[C@@H]2CCN(Cc3ccccn3)C[C@@H]21.O=C(O)C(F)(F)F.O=C(O)C(F)(F)F.O=C(O)C(F)(F)F,70.31%,–
O=C(CC1CCCC1)N1C[C@@H]2CCN(c3cccnc3)C[C@@H]2C1.O=C(O)C(F)(F)F,-61.89%,–
Cc1nc(NC(=O)NCCCN2CCC(C(N)=O)CC2)sc1C,-93.87%,–
COCCNC(=O)NCCc1cccc(OC)c1O,-51.73%,–
CCN(CC)Cc1ccc(C(=O)NC2CCc3cc(Br)ccc32)o1 (stereo unspecified),46.2%,–
CC(=O)NCCNC(=O)C(c1ccccc1C)N(C)C (stereo unspecified),-142.6%,–
CCOCCOC(C)C(=O)Nc1ccnn1-c1ccccc1C (stereo unspecified),-67.54%,–
COCC(=O)N1CCC2(COCc3cnc(NCc4ccco4)nc32)C1 (stereo unspecified),-70.56%,–
COCc1nn(C(C)C)c2c1CCN(Cc1ccc(C)o1)C2.O=C(O)C(F)(F)F,-30.71%,–
O=C(O)C(F)(F)F.O=C(c1ccoc1)N1CCOCC2(CCN(C3CCOCC3)C2)C1 (stereo unspecified),-39.42%,–
Nc1nc2c(c(NCc3cnc4c(c3)CCC4)n1)CCNC2,-34.51%,–
CN(CC(N)=O)Cc1cc(Cl)cc2cccnc12,-110.1%,–
CC(C)(C(=O)NCCC(=O)O)c1cccc(Br)c1,-14.62%,–
CC(C)COC(=O)N1[C@@H](c2ccco2)[C@@H](CO)C[C@]12CCCCNC2=O,-86.33%,–
COc1ccc(CNC(=O)C2=NN(c3ccc(C)cc3)C(=O)CN2)cc1,74.74%,–
O=C(c1cnc2ccc(Cl)cc2c1NCc1ccco1)N1CCCCC1,-150.7%,–
Cc1oc(-c2cccc(F)c2F)nc1CN(C)CCO,-89.89%,–
CCN(C)C[C@@H]1CN(S(=O)(=O)c2cccc(Cl)c2)C[C@@H]1CO,74.38%,–
c1ccc2oc(CN3CCCCC3Cn3cncn3)nc2c1 (stereo unspecified),-88.89%,–
O=C(NCC(O)c1ccsc1)Nc1cccs1 (stereo unspecified),-26.53%,–
CC1CCCN(c2ncc(C(=O)NCc3ccc(F)c(Cl)c3)c(N)n2)C1 (stereo unspecified),-82.32%,–
CC(C)c1nnc2sc(CC3CN(C(C)C)CCO3)nn12 (stereo unspecified),-105.6%,–
COc1cc(-c2cccc3c2OC(CN)C3)cc(OC)c1OC (stereo unspecified),46.68%,–
Cc1cccnc1CNCC1(O)CCCN(CC(C)(C)C)C1=O (stereo unspecified),-8.334%,–

Structure (SMILES),Percent Effect,Percent Effect (4.99 µM)
Cc1ccc(C)c(Oc2cc(-n3nc(C)c(C#N)c3N)nc(C)n2)c1,-175%,–
CCCS(=O)(=O)N1CCOC2(CCCN(c3ccccn3)C2)C1.O=C(O)C(F)(F)F (stereo unspecified),-72.32%,–
CN(CCn1cnc(-c2ccccc2)c1-c1ncc[nH]1)S(C)(=O)=O,-10.43%,–
CC(C)N1CCCCC1CCn1cnc2cc(C(F)(F)F)ccc2c1=O (stereo unspecified),-97.47%,–
COc1cccc(CCn2ccnc2-c2cn(C3CCNCC3)nn2)c1,–,-32.98% and -26.9%
CCC(O)(CNCc1ccncc1)c1ccc(Br)cc1 (stereo unspecified),3.807%,–
O[C@H]1CC[C@@H](Cc2cc(-c3ccc(F)cc3)on2)O[C@@H]1CNCC1CC1,62.55%,–
Cc1ccc(CNCc2c(C(C)C)nn(C)c2N2CCOCC2)s1,43.54%,–
O=C(NCC1CCOC1)c1csc(-c2ccc(F)cc2)n1 (stereo unspecified),-133.9%,–
Cc1nc(CN2CCCC(NCCc3ccccc3Cl)C2)no1 (stereo unspecified),81.78%,–
CN1CCC(N(C)CCC(=O)N2CCC(CCc3ccccc3)CC2)C1 (stereo unspecified),17.74%,–
CC(C)C1CCC(N2CCN(CCCS(C)(=O)=O)CC2)CC1 (stereo unspecified),11.68%,–
c1csc(N2CCN(Cc3cc4n(n3)CCNC4)CC2)n1,-68.56%,–
CCC[C@H]1CN(Cc2cc(C)no2)C[C@@H]1NC(=O)C1(COC)CCC1,-58.42%,–
CCCn1cc(-c2cc(C(=O)N(C)C)c3ccc(C)cc3n2)cn1,–,-45.66% and -43.3%
CNC(=O)C1(CCCc2ccncc2)CCN1.O=C(O)C(F)(F)F (stereo unspecified),-123.5%,–
Cl.NC(C(=O)N1CCSc2ccccc2C1)c1ccccc1 (stereo unspecified),59.31%,–
O=C(c1cnn[nH]1)N(CCCO)Cc1cccnc1,-126.7%,–
CCn1cc(CN2CCCC(COc3ccc(F)cc3)C2)cn1 (stereo unspecified),75.3%,–
COc1c(C)cnc(CNC(=O)c2cnc3onc(C)c3c2)c1C,-29.67%,–
Cc1ccc(CN2CC[C@H]3OCC[C@@]3(C(=O)N3CCCO3)C2)o1.O=C(O)C(F)(F)F,-80.01%,–
COc1cc(OC)cc(-c2noc(C(N)CCSC)n2)c1 (stereo unspecified),-32.31%,–
CNC1CCN(C2CCN(c3ccc(-c4ccco4)cc3)CC2)CC1,85.81%,–
CC(=O)N1CCN2C[C@H](CO)[C@@H](c3ccccc3)[C@H]2C1,-67.98%,–

Structure (SMILES),Percent Effect,Percent Effect (4.99 µM)
c1ccc(COC2CCN(Cc3cc4n(n3)CCCNC4)CC2)nc1,-20.17%,–
CCN1CCC2(CC1)CC(NCc1cccs1)c1ccccc1O2.O=C(O)C(F)(F)F.O=C(O)C(F)(F)F (stereo unspecified),85.8%,–
CC(C)Oc1ncnc2c1CCN(Cc1ccco1)CC2.O=C(O)C(F)(F)F,60.03%,–
O=C(CCc1nnc2ccccn2c1=O)NCc1ccco1,-46.43%,–
Cl.O=C(C1CC1)N1CCc2ccccc2C12CCNCC2,-61.72%,–
Clc1ccc(C2(NCc3noc(C4CC4)n3)CCOCC2)cc1,-1.957%,–
COc1ccccc1CN1CCCC(n2cccn2)C1 (stereo unspecified),31.44%,–
CCCNC(=O)c1cccc(CNCc2csc(C(C)(C)C)n2)c1,23.22%,–
Cn1c(C2CC2)nc2c1CCN(CCOc1ccccc1C#N)C2,-3.674%,–
CCN(CC1CN(Cc2ncc[nH]2)CCO1)c1cccnn1 (stereo unspecified),-7.517%,–
COc1ccccc1N1CCC(CNCc2cccc(O)c2)C1 (stereo unspecified),55.7%,–
Cn1c(CN2CCOCC2)cc(=O)c(O)c1CN1CCOCC1,-232.2%,–
Cn1cc(C2CC(=O)NC23CCN(C(=O)C2CC=CC2)CC3)cn1 (stereo unspecified),-79.79%,–
CCOc1ccc2[nH]c3c(N(C)CC4OCCO4)ncnc3c2c1,-160.2%,–
OC[C@@H]1CCCN1c1nccc(-c2c[nH]nc2-c2ccncc2)n1,66.81%,–
COC(=O)N1CCC(NC(=O)N2CCCC2c2ccsc2)CC1 (stereo unspecified),-44.77%,–
CCN1C[C@H]2[C@@H](C1)N(S(=O)(=O)c1ccccc1)CC[C@H]2OC.O=C(O)C(F)(F)F,60.81%,–
Cc1cccc2c(CCNC(=O)[C@H](N)c3ccccc3)c[nH]c12,61.63%,–
Cc1cc(C)n(C2CN(CC(=O)NC3CCS(=O)(=O)C3)C2)n1 (stereo unspecified),-92.21%,–
CN(C)CCn1ccnc1C1CCCN(c2cc(N)ncn2)C1 (stereo unspecified),-56.5%,–
CN1CCN(Cc2c(-c3ccco3)[nH]c3ncccc23)CC1,-17.66%,–
CSc1ccccc1C(=O)N1C[C@@H](N(C)C)[C@H](c2ccc(C)cc2)C1,-25.73%,–
COC1COC2(CCN(Cc3cccc(C#N)c3)CC2)C1.O=C(O)C(F)(F)F (stereo unspecified),-4.356%,–
